Some test systems named below: AXL; BLK; BMPR1A; BMPR1B; BMPR2; BMX; BRAF; BRSK1; BRSK2; BTK; BUB1; CAMK1B; CAMK1D; CAMK1G; CAMK1; CAMK2A; CAMK2B; CAMK2D.
Holding throughout (settings): concentration: 1 μM, replicates: in singlicate; n = 1
In another test the test system is T1, BIKE.
T1 construct: gene BMP2K

The test system of a further test is T2, BRK.
T2 construct: gene PTK6

SMILES strings stand for the structures.

Data on eleven molecules can be found in paper PMC5540273 (PLoS ONE, 2017).
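Note: KINOMEscan kinase panel screen.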

With `CN(C)c1cc(-c2ccc3c(N)n[nH]c3c2)nc(N)n1` [GSK2219329], the “%Inh” value stood at 0% in the test with AXL; 32% with BIKE; 2% in the test on BLK; 0% in the test with BMPR1A; 0% in the test on BMPR1B; 0% with BMPR2. The “%Inh” value turned out to be 13% in the test with BMX; 0% in the test on BRAF; 0% in the test on BRK; 0% in the test with BRSK1; 0% in the test on BRSK2; 0% in the test on BTK. Besides, the “%Inh” value with BUB1 is 24%; in the test on CAMK1B it was 0%; in the test with CAMK1D it was 9%; in the test with CAMK1G, 0%; in the test with CAMK1, 4%; in the test with CAMK2A, 0%. In addition, the “%Inh” value in the test with CAMK2B and in the test on CAMK2D was 0% each time.
`CN1C(=O)C(Nc2cc(Cl)c(O)c(Cl)c2)=C(c2ccc(Cl)cc2)C1=O` [SB-404321]: the “%Inh” value with AXL is on record as 27%; in the test on BIKE it was 0%; with BLK, 0%; in the test on BMPR1A, 0%; in the test with BMPR1B it was 0%; with BMPR2, 1%. The “%Inh” value was 13% in the test with BMX; 0% with BRAF; 0% in the test on BRK; 0% in the test with BRSK1; 0% with BRSK2; 0% in the test with BTK. Also, the “%Inh” value came out at 12% in the test with BUB1; 25% in the test on CAMK1B; 0% in the test with CAMK1D; 0% in the test with CAMK1G; 0% in the test on CAMK1; 0% in the test with CAMK2A. For the same molecule, the “%Inh” value with CAMK2B and with CAMK2D was 0% throughout.
For `CCC(=O)c1c(-c2ccccc2)c2cc(Cl)ccc2c(=O)n1Cc1cc(S(C)(=O)=O)n(CC(F)F)n1`, the “%Inh” value in the test on AXL worked out at 0%; in the test with BIKE, 0%; in the test on BLK it was 0%; with BMPR1A, 0%; with BMPR1B, 6%; in the test on BMPR2, 1%. The “%Inh” value turned out to be 0% in the test with BMX; 13% in the test on BRAF; 0% in the test with BRK; 0% with BRSK1; 0% with BRSK2; 0% in the test on BTK. The “%Inh” value in the test on BUB1 turned out to be 4%; with CAMK1B, 0%; in the test with CAMK1D, 0%; in the test with CAMK1G, 1%; with CAMK1 it was 0%; with CAMK2A, 2%. The “%Inh” value in the test with CAMK2B and with CAMK2D was 0% throughout.
For the molecule `Cc1cccc(-c2nc(Nc3ccc4c(cnn4C)c3)c3ccccc3n2)n1` [GW876731], the “%Inh” value with AXL is 25%; in the test on BIKE, 0%; with BLK it was 0%; with BMPR1A it was 1%; with BMPR1B it was 0%; in the test with BMPR2, 1%. The “%Inh” value is listed as 7% in the test with BMX; 0% in the test on BRAF; 0% in the test with BRK; 0% in the test on BRSK1; 2% in the test with BRSK2; 0% in the test with BTK. Besides, the “%Inh” value in the test with BUB1 came to 34%; in the test with CAMK1B it was 0%; in the test on CAMK1D it was 0%; in the test with CAMK1G it was 0%; in the test on CAMK1 it was 10%; in the test with CAMK2A, 0%. In addition, the entries for the “%Inh” value in the test on CAMK2B and with CAMK2D were 8% and 2%, respectively.
`CCC(=O)c1c(-c2ccccc2)c2cc(Cl)ccc2c(=O)n1Cc1cc(C(=O)NC2CC2)n(C)n1`: the “%Inh” value was determined as 0% with AXL; 0% in the test on BIKE; 0% in the test on BLK; 0% in the test on BMPR1A; 0% in the test on BMPR1B; 9% with BMPR2. The “%Inh” value with BMX came to 4%; in the test on BRAF, 62%; with BRK, 0%; with BRSK1 it was 0%; in the test with BRSK2, 0%; in the test with BTK, 15%. Moreover, the “%Inh” value came to 6% in the test with BUB1; 0% in the test with CAMK1B; 12% in the test on CAMK1D; 0% with CAMK1G; 20% in the test with CAMK1; 0% with CAMK2A. Further, the “%Inh” value with CAMK2B and with CAMK2D was 0% in each case.
With `COc1cccc(C2=C(N(C)c3ccccc3)C(=O)NC2=O)c1` [SB-334865], the “%Inh” value in the test on AXL, in the test on BIKE, with BLK, in the test with BMPR1A, in the test with BMPR1B and in the test with BMPR2 was 0% in each case. In addition, the “%Inh” value in the test on BMX was determined as 0%; with BRAF it was 0%; in the test with BRK, 15%; in the test with BRSK1 it was 0%; in the test with BRSK2, 0%; in the test with BTK, 0%. In addition, the “%Inh” value in the test on BUB1 came to 53%; in the test on CAMK1B, 8%; in the test with CAMK1D it was 12%; in the test with CAMK1G, 0%; in the test with CAMK1 it was 4%; in the test on CAMK2A, 0%. For the same molecule, the “%Inh” value in the test on CAMK2B stood at 0%; with CAMK2D, 17%.
`O=C(Nc1n[nH]c2cc(-c3ccccc3F)ccc12)C1CC1` [SB-733371]: the “%Inh” value with AXL came to 16%; with BIKE, 41%; with BLK it was 0%; with BMPR1A it was 21%; in the test with BMPR1B, 24%; with BMPR2, 0%. Further, the “%Inh” value in the test with BMX stood at 0%; with BRAF, 0%; with BRK it was 0%; with BRSK1, 22%; in the test on BRSK2 it was 0%; in the test with BTK, 0%. The “%Inh” value worked out at 0% in the test on BUB1; 0% with CAMK1B; 0% with CAMK1D; 0% with CAMK1G; 0% with CAMK1; 2% in the test on CAMK2A. In addition, the “%Inh” value with CAMK2B and in the test with CAMK2D was 0% each time.
With `C[C@@H]1CC[C@H](C(=O)NC2CCCCC2)CN1c1cc(-c2ccc3c(N)n[nH]c3c2)nc(N)n1` [GSK2291363], the “%Inh” value in the test with AXL worked out at 4%; with BIKE it was 78%; with BLK, 52%; in the test on BMPR1A, 0%; with BMPR1B it was 0%; in the test with BMPR2, 0%. In addition, the “%Inh” value in the test on BMX was found to be 21%; in the test with BRAF it was 5%; with BRK it was 27%; in the test with BRSK1, 0%; in the test on BRSK2 it was 10%; with BTK, 0%. The “%Inh” value with BUB1 is reported as 48%; with CAMK1B, 2%; in the test on CAMK1D it was 29%; in the test with CAMK1G it was 22%; in the test on CAMK1, 35%; in the test on CAMK2A it was 4%. The results for the “%Inh” value in the test on CAMK2B and in the test on CAMK2D were 16% and 18%, respectively.
For `O=C(NCc1cccs1)c1cc(C(=O)c2c(Cl)cccc2Cl)c[nH]1` [GW823670], the “%Inh” value worked out at 0% with AXL; 19% with BIKE; 28% in the test on BLK; 7% with BMPR1A; 0% with BMPR1B; 15% with BMPR2. In addition, the “%Inh” value in the test on BMX, in the test on BRAF, in the test with BRK, in the test with BRSK1, with BRSK2 and in the test on BTK was 0% in each case. Further, the “%Inh” value in the test with BUB1, with CAMK1B, with CAMK1D, in the test on CAMK1G, in the test on CAMK1 and with CAMK2A was 0% each time. The “%Inh” value with CAMK2B and with CAMK2D was 0% in each case.
In the case of `COc1cc2ncn(-c3cc(OCc4ccc(S(C)(=O)=O)cc4)c(C(N)=O)s3)c2cc1OC` [GW869979], the “%Inh” value with AXL is given as 31%; in the test on BIKE it was 0%; in the test with BLK, 46%; with BMPR1A it was 11%; with BMPR1B, 30%; in the test on BMPR2, 8%. The “%Inh” value is listed as 6% with BMX; 6% with BRAF; 0% in the test on BRK; 4% in the test with BRSK1; 0% in the test on BRSK2; 0% in the test with BTK. Moreover, the “%Inh” value in the test with BUB1 was determined as 28%; with CAMK1B it was 0%; in the test on CAMK1D, 0%; with CAMK1G it was 0%; in the test with CAMK1 it was 0%; in the test on CAMK2A it was 3%. Moreover, the “%Inh” value with CAMK2B amounted to 6%; in the test with CAMK2D, 0%.
For the molecule `Nc1ncnc2c1ncn2-c1cccc2ccccc12` [SKF-97184], the “%Inh” value is 0% with AXL; 0% in the test on BIKE; 6% in the test on BLK; 0% in the test on BMPR1A; 0% with BMPR1B; 35% with BMPR2. Also, the “%Inh” value is on record as 0% in the test on BMX; 0% in the test on BRAF; 0% in the test on BRK; 0% with BRSK1; 22% with BRSK2; 0% in the test with BTK. For the same molecule, the “%Inh” value with BUB1 came out at 37%; in the test with CAMK1B, 27%; with CAMK1D, 10%; in the test on CAMK1G, 8%; in the test with CAMK1 it was 20%; in the test on CAMK2A it was 0%. In addition, the “%Inh” value in the test on CAMK2B and with CAMK2D was 0% each time.
